About 4,300 (8.3%) of roughly 52,000 compounds were called active. The sample holds actives, similar compounds and a random draw of the others, so the mix is not that of the screen. Unmarked numbers belong to inactive results. Rule as the data show it: active = survival mostly below about 52% (no sharp cut-off); inactive = mostly above about 56%.

The assay concerns DeltatarO mutant. As to the kind of experiment: S. aureus survival, RN4220 and DeltatarO strains – OD600, teichoic acid synthesis inhibitors, primary screen (AID 463173). The following applies: S. aureus RN4220 wild type/DeltatarO growth, OD600, 18 h, hits give low values, screened at 18.75 µg/mL (by protocol).
Consider `COc1ccc(NC(=O)Cn2nnc(C(=O)NCc3ccc4c(c3)OCO4)c2N)cc1`, for which the survival was 76%.
The figure for `COc1ccc(CNCC#N)cc1OC` is 77%; for `N#CCCn1c(=O)n(CCC#N)c(=O)n(CCC#N)c1=O` it is 79%; for `O=C(Nc1cc(-c2nc3ccccc3s2)ccc1Cl)c1cc2ccccc2o1` it is 105%.
In the case of `CCOc1ccc(C2C(=O)N(C3CCCCCC3)CC(=O)N2Cc2ccc(C)cc2)cc1OC` (centres undefined) it was 96%; in that of `Cc1oc2ncnc(N3CCCCC3)c2c1C(=O)NCC1CCN(Cc2ccc(F)cc2)CC1`, 77%.
The figure for `Cc1nnc(NC(=O)CSc2nccn2-c2ccc(Cl)cc2)s1` is 104%; for `COc1ccc(-n2c3c(cc(-c4nc(-c5ccc(Cl)cc5)cs4)c2=O)C(=O)CC(C)(C)C3)cc1` it is 140%.
With `CCc1cc2c(cc3c(=O)n(CC(=O)N4CCCCC4)nc(CC)n32)s1`, the survival is 77%.
Take `Cc1ccc(/C=C/c2onc(C)c2S(=O)(=O)N2CCC(C(=O)N3CCC(N(C)C(C)C)CC3)CC2)cc1`: the survival is 67%.
Consider `Cc1cc2nn(-c3ccc(F)cc3)nc2cc1NC(=O)c1cccc2ccccc12`, for which the survival is 68%.
In the case of `CCCSc1ncc(Cl)c(C(=O)Nc2sc3c(c2C(=O)OC)CCCC3)n1` it was 53%; in that of `Cc1ccc(S(=O)(=O)c2nc(-c3ccco3)oc2SC(C)C)cc1`, 47%; in that of `COc1ccc(OCCn2cc(C(=O)C3CCCCC3)c3ccccc32)cc1`, 13% (active).
The figure for `CC(C)NC(=O)c1nc2ccccc2s1` is 88%.
For the molecule `Cc1cccc(Cn2cccc2CNS(=O)(=O)c2ccccc2F)c1`, the survival is -2% (active).
In the case of `Fc1ccc(Nc2nc(SCc3ccc(Cl)cc3)nc3ccccc23)cc1` it was 92%.
As for `C[N+](C)(C)CC(O)COc1ccccc1` (centres undefined), the survival is 82%.
The figure for `Cc1ccc2[nH]c3nc(NN)nnc3c2c1` is 77%; for `Cc1ccc(OCC(=O)N(Cc2ccc(Cl)cc2)Cc2ccco2)cc1C` it is 58%; for `Cc1ccc(S(=O)(=O)Cc2ccc(C(=O)N3CCN(c4cccc(Cl)c4)CC3)o2)cc1` it is 75%.
The figure for `CC(C)c1ccc(CNC(=O)c2ccc(N3CCCC3)c(NC(=O)NCc3ccccc3)c2)cc1` is 73%.
In the case of `O=C(Nc1ccc(CN2CCCCC2)cc1)c1cccnc1Cl` it was 71%; in that of `O=C(COc1ccccc1)Nc1ccccc1C(=O)OCc1cc(=O)n2nc(C3CC3)sc2n1`, 89%.
Consider `Cc1ccccc1CNC(=O)CN1CCSc2ccccc21`, for which the survival was 89%.
In the case of `CCC(C)Cn1c(COc2ccc(OC)cc2)nc2ccccc21` (centres undefined) it was -1% (active); in that of `Cc1oc2ccc(O)c(CN3CCN(Cc4ccccc4)CC3)c2c1C(=O)Nc1cccc(Cl)c1C`, 72%; in that of `CCc1ccc(-n2c(SCC(=O)NC(C)CC)nc3n[nH]c(C)c3c2=N)cc1` (centres undefined), 122%.
In the case of `CCOC(=O)c1cccc(NC(=O)c2cnn(-c3ccccc3)c2-n2cccc2)c1` it was 80%; in that of `CCC1CCCCN1C(=O)CCS(=O)(=O)c1cc2c(cc1C)NC(=O)CO2` (centres undefined), 81%.
On to `O=C(Nc1ccc(N2CCOCC2)c(C(=O)O)c1)c1ccc(Br)cc1`, for which the survival was 8% (active).
In the case of `Cc1ccc(OCCSc2nc3ccccc3n2CC(=O)N2CCCCC2)cc1C`, the survival is 46% (active).
In the case of `CCc1ccc2oc(-c3cccc(NC(=O)C(C)(C)Oc4ccc(Br)cc4)c3)nc2c1` it was 36% (active).
Regarding `CCOC(=O)c1ccc(N2C(=O)c3n[nH]c(-c4ccco4)c3C2c2ccc(C(=O)OC)cc2)cc1` (centres undefined), the survival was 89%.
In the case of `COc1ccc(CC(=O)NC2CCN(CC(=O)c3ccc(F)cc3)CC2)cc1OC` it was 108%.
In the case of `CCc1ccc2oc(-c3ccc(C)c(NC(=O)c4ccc(C#N)cc4F)c3)nc2c1` it was 74%; in that of `CCn1cc(C(=O)OCC(=O)Nc2cccc(C(C)=O)c2)c(=O)c2ccc(C)nc21`, 84%.
Consider `CCOc1ccccc1CN1CCc2nc(N3CCN(C)CC3)ncc2C1`, for which the survival is -2% (active).
Regarding `Cc1cc(=O)n(Cc2ccccc2)c(=O)n1Cc1ccccc1`, the survival was 89%.
In the case of `COc1ccccc1CNC(=O)CSc1nc2nc(C)c(Cc3ccccc3C)c(C)n2n1` it was 118%.
The figure for `CCOc1ccccc1NC(=O)c1cc2cc3cc(C)ccc3nc2s1` is 91%; for `O=C(C1CCN(c2ncnc3c2nc2n3CCCCC2)CC1)N1CCN(c2ccc(F)cc2)CC1` it is -1% (active); for `O=C(CCCn1c(=O)c2sccc2n(Cc2cccc(Cl)c2)c1=O)NCc1ccc2c(c1)OCO2` it is 64%.
Regarding `CCC(=O)N1CCc2cc(Br)cc(S(=O)(=O)CCC(=O)N3CCN(c4ccccc4F)CC3)c21`, the survival was 80%.
In the case of `CCOc1ccccc1N(CC)C(=O)c1cc2c(=O)n(CC)c3ccccc3c2s1` it was 121%; in that of `CCOc1ccc(CCNc2ncnc3onc(C)c23)cc1OCC`, 71%; in that of `CCOc1ccc(Nc2nc3ccccc3n3c(CC)nnc23)cc1`, 36% (active).
The figure for `CCOC(=O)c1c(C)n(-c2ccccc2)c2ccc(OC(=O)COc3ccccc3)cc12` is 70%; for `O=C(CCNS(=O)(=O)c1ccc2c(c1)CCN2C(=O)C1CC1)N1CCN(c2cccc(Cl)c2)CC1` it is 122%; for `COc1ccc(NC(=O)CSc2nc(-c3ccccc3)cc(-c3cc(OC)c(OC)c(OC)c3)c2C#N)c(OC)c1` it is 54%.
In the case of `CCCCC(=O)OC1=C(C(=O)c2ccccc2)N(CCC)S(=O)(=O)c2ccccc21` it was 18% (active); in that of `Cc1ccc(S(=O)(=O)C2(C(=O)Nc3ccc(C(C)C)cc3)CC2)cc1`, 19% (active); in that of `COc1ccc(OC)c(S(=O)(=O)Nc2cc3c(cc2C)n(C)c(=O)c(=O)n3C)c1`, 84%.
Turning to `Cc1nc2c(c(C)nn2-c2ccccc2)c(C)c1CCC(=O)NCCc1ccccc1`, the survival is 58%.
In the case of `COc1ccc(C2CC(=O)Nc3cc4c(cc32)OCO4)c(OC)c1` (centres undefined) it was 80%.
The figure for `COc1ccc(OC)c(CNC(=O)c2ccc(NC(=O)c3nsc4ccccc34)cc2)c1` is 80%.
With `Cc1onc2c1C(=O)CC(C)(C)C2`, the survival was 73%.
In the case of `Cc1ccc(NC(=O)CCCn2c3ccccc3c(=O)c3cc(C)ccc32)c(Br)c1` it was 38% (active); in that of `COc1ccccc1C(=O)OCc1cc(=O)n2nc(C3CCCCC3)sc2n1`, 97%.
The figure for `CCN1CCN(C(=O)c2cnn(-c3cccc(Cl)c3)c2C2CCN(C(=O)OC(C)(C)C)CC2)CC1` is 74%.
Regarding `COc1cc2ccccc2cc1C(=O)Nc1cccc(-c2nc3cc(C)ccc3o2)c1C`, the survival is 55%.
On to `CCCOc1ccc(-c2nonc2NC(=O)c2oc3ccc(C)cc3c2C)cc1OCCC`, for which the survival was 49%.
The figure for `COc1ccccc1CNC(=O)c1c2c(nc3ccccc13)C(=O)N(C1CCCCC1)C2` is 99%; for `Cc1ccc(OCCn2c(CCNC(=O)C3CCCCC3)nc3ccccc32)cc1` it is 61%; for `O=C(c1ccc2c(c1)N(Cc1ccccc1)C(=O)c1ccccc1S2(=O)=O)N1CCc2ccccc21` it is 81%.
`CCCCCCC1CC=C(C(=O)O)CC1` (centres undefined): the survival was 76%.
In the case of `CCOC(=O)C1CCN(c2nc3c(S(=O)(=O)c4ccc(Br)cc4)nnn3c3ccsc23)CC1` it was 76%.
For the molecule `CCN(CC)S(=O)(=O)c1ccc2c(c1)N(CC(=O)NCCCN1CCN(c3cc(Cl)ccc3C)CC1)C(=O)CO2`, the survival was 53%.
The figure for `O=C(NCCc1ccc(Cl)cc1)c1ccc2c(c1)N(Cc1ccc(Cl)cc1)C(=O)CS2` is 50%; for `COc1cccc(-c2nnc(SCC(=O)NC3CCCCC3)o2)c1` it is 73%.
In the case of `COC(=O)COc1ccc2oc(-c3ccc(OC)cc3)cc(=O)c2c1` it was 36% (active).
Take `Cc1cccc(-c2nnc(SCC(=O)N3CCCc4ccccc43)o2)c1`: the survival is 11% (active).
The figure for `CCC1CCCCN1CC(=O)N1CCCc2c1c(=O)oc1ccc(OCc3ccccc3)cc21` (centres undefined) is 18% (active).
As for `Cc1ccc(CN(C(=O)COc2ccc([N+](=O)[O-])cc2)c2ccccn2)o1`, the survival was 62% (active).
The figure for `CN(CCCN1C(=O)c2ccccc2C1=O)CCCN1C(=O)c2ccccc2C1=O` is 93%; for `O=C(O)c1cccc(N=NN2CCOCC2)c1` it is 80%.
The figure for `CCOC(=O)C1CCN(C(=O)CSc2c3c(nc4ccc(Cl)cc24)CCCC3)CC1` is 39% (active); for `Cc1ccc(Cl)cc1N1CCN(C(=O)Cn2cnc3sc(C)c(S(=O)(=O)N4CCC(C)CC4)c3c2=O)CC1` it is 47% (active); for `O=C(CSc1nnc(-c2ccccc2F)o1)Nc1cccc(C(F)(F)F)c1` it is 54%.
For `Cc1ccc(-c2ccc(=O)n(Cc3ccc(F)cc3)n2)cc1`, the survival is 50%.
The figure for `CCCn1c(-c2ccc(F)cc2)cnc1SCC(=O)N1CCCCC1C` (centres undefined) is 74%; for `CC(=O)N1C(Nc2ccc(C)cc2)CCN1c1ccccc1` (centres undefined) it is 81%.
Turning to `CCOc1ccc(S(=O)(=O)N(CC(=O)NCCc2ccc(OC)c(OC)c2)c2ccccc2)cc1`, the survival was 49%.
As for `Cc1ccc2oc(=O)c3cc(C(=O)Nc4ccc(C)c(F)c4)sc3c2c1`, the survival was 77%.
For `Cc1ccc(NC(=O)c2cc(S(=O)(=O)NC3CCCCC3)ccc2F)cc1Cl`, the survival was -5% (active).
For `COc1ccc(CCNC(=O)CSc2n[nH]c(-c3ccccc3Cl)n2)cc1OC`, the survival was 101%.
For `CCC(c1nnnn1Cc1ccccc1)N(Cc1cccs1)Cc1cc2ccc(C)cc2[nH]c1=O` (centres undefined), the survival is 103%.
As for `Cc1c(C(=O)N(C)C)sc2c1c(=O)n(-c1ccccc1C(F)(F)F)c(=O)n2Cc1cccc(F)c1`, the survival was 78%.
The figure for `O=C(Nc1ccccc1-c1nc2ccccc2s1)c1cc(Cl)cc(Cl)c1` is 84%.
